Test results: the supplement of paper PMC6555819

Columns and labels:
Experiment in all cases: PBM binding z-score (relative to random genomic background probes); higher = stronger binding; sequences stand for … in GC…GCGATTGACAGCGTAGAATGAAGG
[1] = tested on: PPARg:RXRa DBDmut IVT, anti-RXR (DBD mutation: RXRa K156A/R161A, NR concentration 270 nM, RXRa partner concentration 90 nM)
Procedure, shortened: (§1)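 Each nuclear receptor dimer, without ligand, was incubated for 1 h on custom Agilent 4×180K protein-binding microarrays. Binding was detected with antibodies against each partner (one per run), and scanned fluorescence was regression-normalized. The binding z-scores are referenced to random human genomic background probes.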

[2] = tested on: PPARg:RXRa IVT, anti-PPARg (NR concentration 270 nM, RXRa partner concentration 90 nM)
Procedure, shortened: as §1

[3] = tested on: PPARg DBDmut:RXRa IVT, anti-PPARg (DBD mutation: PPARg1 K132A/R137A, NR concentration 270 nM, RXRa partner concentration 90 nM)
Procedure, shortened: as §1

[4] = tested on: PPARg DBDmut IVT, anti-PPARg (DBD mutation: PPARg1 K132A/R137A, NR concentration 270 nM)
Procedure, shortened: as §1

[5] = tested on: PPARg homodimer (NR concentration 180 nM)
Procedure, shortened: as §1

[6] = tested on: PXR:RXRa (NR concentration 270 nM, RXRa partner concentration 90 nM)
Procedure, shortened: as §1

[7] = tested on: PXR homodimer (NR concentration 270 nM)
Procedure, shortened: as §1

[8] = tested on: RARa:RXR (NR concentration 270 nM, RXRa partner concentration 90 nM)
Procedure, shortened: as §1

[9] = tested on: RARa homodimer (NR concentration 270 nM)
Procedure, shortened: as §1

[10] = tested on: RARb:RXRa (NR concentration 270 nM, RXRa partner concentration 90 nM)
Procedure, shortened: as §1

[11] = tested on: RARb homodimer (NR concentration 270 nM)
Procedure, shortened: as §1

[12] = tested on: RARg:RXRa (NR concentration 270 nM, RXRa partner concentration 90 nM)
Procedure, shortened: as §1

[13] = tested on: RARg homodimer (NR concentration 270 nM)
Procedure, shortened: as §1

[14] = tested on: RXRa DBDmut IVT, anti-RXR (DBD mutation: RXRa K156A/R161A, NR concentration 90 nM)
Procedure, shortened: as §1

[15] = tested on: RXRa homodimer (NR concentration 180 nM)
Procedure, shortened: as §1

[16] = tested on: THRa homodimer (NR concentration 90 nM)
Procedure, shortened: as §1

[17] = tested on: VDR homodimer (NR concentration 270 nM)
Procedure, shortened: as §1

[18] = tested on: VDR:RXRa (NR concentration 270 nM, RXRa partner concentration 90 nM)
Procedure, shortened: as §1

Row | Sequence | PBM binding z-score [1] | PBM binding z-score [2] | PBM binding z-score [3] | PBM binding z-score [4] | PBM binding z-score [5] | PBM binding z-score [6] | PBM binding z-score [7] | PBM binding z-score [8] | PBM binding z-score [9] | PBM binding z-score [10] | PBM binding z-score [11] | PBM binding z-score [12] | PBM binding z-score [13] | PBM binding z-score [14] | PBM binding z-score [15] | PBM binding z-score [16] | PBM binding z-score [17] | PBM binding z-score [18]
1 | CGTCCAAGGTCAAAGGTCAGTGGAGAGATGACGG | 3.88 | 5.79 | 1.38 | 0.543 | 4.78 | 7.21 | 1.94 | 8.88 | 2.17 | 6.16 | 5.56 | 8.71 | 8.02 | 4.1 | 10.1 | 2.93 | 4.05 | –
2 | ATATGTAGGTTAGCTGGGGTCATTCATACTAGGC | 6.88 | 6.57 | 2.9 | 2.72 | 3.41 | 6.71 | 4.4 | 6.18 | 2.13 | 3.28 | 3.88 | 4.01 | 3.08 | 2.52 | 5.44 | 3.63 | 4.81 | –
3 | GCATATAGGTCATACAAGGTGAAAGTCCGATTGT | 6.81 | 7.41 | 3.79 | 2.08 | 2.85 | 4.68 | 0.812 | 4.41 | 1.09 | 4.29 | 3.94 | 5.1 | 4.65 | 1.98 | 4.8 | 1.62 | 1.23 | –
4 | TCTGCTAGGTCAACGAAGGTCAGCTAATCTGCTA | 4.15 | 4.53 | 0.834 | 0.313 | 3.51 | 5.64 | 0.241 | 4.51 | 0.797 | 4.95 | 5.28 | 5.51 | 6.42 | 1.14 | 4.18 | 1.69 | 1.38 | –
5 | ACTCGGAGGACAAAGATCAGAGCTACGCCAGTGA | 0.131 | -0.127 | -1.09 | -0.113 | -0.398 | -0.522 | -0.433 | -0.384 | -0.637 | 0.778 | -0.272 | 0.568 | 0.931 | 0.426 | 0.18 | -0.696 | -0.571 | –
6 | CAAACTAGGTCATGAGGTCAAAGTCCGCTTCCCG | 8.1 | 8.5 | 2.32 | 1.99 | 5.08 | 5.91 | 4.28 | 6.92 | 2.05 | 5.03 | 5.22 | 7.26 | 6.81 | 3.45 | 7.98 | 4.88 | 5.84 | 6.08
7 | GCATATAGGTAATACAAGATGAAAGTCCGATTGT | 4.04 | 2.21 | 1.01 | 1.1 | 0.319 | 0.0663 | 0.0386 | 0.202 | 0.786 | -0.216 | -0.399 | 0.381 | 0.572 | 0.287 | 0.469 | -0.636 | -0.117 | –
8 | TATACATGGTCAAAGGCCAGAGTACGAATGTCGA | -0.282 | 1.86 | 1.66 | 0.812 | 0.786 | 0.255 | 0.252 | 0.943 | 0.241 | 1.6 | 1.31 | 1.59 | 1.67 | -0.652 | 1.39 | -0.46 | 0.302 | –
9 | CGTCAAAGTTCAATTAAGGTAACGTAAAGCACGC | 0.465 | 2 | 1.09 | 1.89 | 3.06 | 5.26 | 3.98 | 3.88 | 1.69 | 4.78 | 3.89 | 5.26 | 5.98 | 4.4 | 3.67 | 2.51 | 3.71 | 3.98
10 | CGCGAAAGGTCGGTTGAGGTGAGTATACGGATAA | 0.0113 | 0.699 | 0.0036 | -0.174 | 0.986 | 3.35 | -0.075 | 3.62 | 0.138 | 3.08 | 2.23 | 2.88 | 2.61 | 0.708 | 2.44 | 1.65 | 0.652 | –
11 | CCTAGCAGGCCAATCTGGATCACTCAAGGCTTGA | 1.73 | 0.817 | -1.11 | -1.19 | -0.873 | -0.635 | -0.965 | -0.47 | -0.695 | 0.0834 | -0.439 | -0.153 | -0.148 | 0.159 | -0.35 | -0.7 | -0.867 | –
12 | CCTTACGGGTCACTCGAGGTTATAGCATCGGAGT | 2.22 | 3.7 | 0.422 | 0.0524 | 1.69 | 5.71 | 0.375 | 3.69 | 0.443 | 3.91 | 3.27 | 4.49 | 3.78 | 1.69 | 4.75 | 0.632 | 2.08 | –
13 | GCGACTGGGGCAAAGCAGGTCACCATAAGGTTGG | 3.8 | 4.81 | 0.568 | -0.842 | 1.51 | 3.05 | -0.164 | 2.96 | -0.0737 | 2.42 | 3.27 | 2.56 | 2.37 | -0.174 | 2.09 | 1.37 | 0.256 | –
14 | GGAACGTGGGCATTCGAGTTGATAGCATGGCGAT | -0.654 | -0.803 | -0.387 | -0.8 | -0.877 | -0.129 | -0.516 | -0.333 | -0.773 | -0.433 | -0.657 | -0.318 | -0.321 | -0.166 | -0.389 | -1.07 | 0.0395 | –
15 | AATACAGGGTCATCCTAGGCCAGAGTACGCACAG | 2.5 | 4.16 | 1.89 | 1.39 | 2.39 | 5 | 0.711 | 4.8 | 1.41 | 4.46 | 3.81 | 5.57 | 4.83 | 3.9 | 6.16 | 1.97 | 3.52 | 5.38
16 | ACTAGTTGGTCAACTGAGGTCACACACAATTCGG | 2.42 | 3.75 | 1.07 | 0.421 | 2.02 | 6 | 1.2 | 4.59 | 1.19 | 4.1 | 4.82 | 4.49 | 4.46 | 1.89 | 4.58 | 4.84 | 3.22 | –
17 | TAGCCGAGGTCAGATCGGGCCAGTATACGCTATA | 0.468 | 2.23 | 0.311 | -0.734 | 1.19 | 4.38 | -0.437 | 3.81 | -0.0454 | 4.42 | 3.62 | 5.06 | 5.59 | 2.66 | 4.74 | 1.32 | 2.08 | –
18 | CCTAGCAGGTCAATCTGGGTCACTCAAGGCTTGA | 5.78 | 6.18 | 1.08 | -0.626 | 2.33 | 5.31 | 0.0416 | 4.45 | 0.436 | 3.96 | 4.09 | 4.92 | 5.25 | 2.2 | 4.25 | 1.44 | 1.66 | –
19 | TAGCCTAGGTCAGATCGGGTCAGTATACGCTATA | 0.599 | 2.06 | -0.409 | 0.264 | 0.633 | 4.16 | -0.399 | 2.21 | -0.275 | 3.55 | 3.56 | 3.77 | 4.62 | -0.194 | 2.58 | 1.29 | 0.51 | –
20 | CGTCCAAGGTCATAGGAGGTCAGAGAAGACAGAT | 3.19 | 4.81 | 1.6 | 0.958 | 3.89 | 6.83 | 4.38 | 6.6 | 1.92 | 5.51 | 5.31 | 6.78 | 7.13 | 4.15 | 6.71 | 3.44 | 4.23 | –
21 | GCATATAGGTTATACAAGGTGAAAGTCCGATTGT | 4.93 | 4.04 | 0.859 | 0.875 | 1.26 | 2.26 | 0.302 | 2.49 | 0.937 | 1.6 | 1.57 | 1.7 | 1.41 | 0.657 | 1.79 | 1.27 | 0.435 | –
22 | CGTCCAAGGTCAGCGAGGTCAGTGAATGCCGAGT | 3.43 | 3.81 | -0.776 | -0.834 | 4.66 | 6.03 | 11.6 | 5.42 | 1.25 | 5.45 | 5.62 | 6.74 | 7.69 | 3.3 | 6.29 | 4.19 | 6.64 | –
23 | GATACAGGGGCAGCTAGAGGCCAGAGTATGGAAA | 0.509 | 0.442 | -0.18 | -0.917 | -0.0981 | -0.0351 | -0.216 | -0.106 | -0.394 | 1.57 | 1.18 | 2.18 | 1.15 | -0.0216 | 0.387 | -0.373 | -0.000725 | –
24 | CTCGAAAGGTCGTTTGAGGTGAGTATACGGATAA | 0.353 | 1.91 | 1.09 | 0.474 | 1.54 | 5.25 | 0.584 | 4.16 | -0.088 | 3.89 | 3.19 | 4.34 | 3.76 | 2.94 | 4.56 | 1.76 | 2.79 | –
25 | GGAACGAGGGCATTCGAGGTGATAGCATGGCGAT | 3.12 | 2.76 | 0.0817 | -0.391 | 0.378 | 2.36 | 0.0978 | 1.4 | -0.289 | 1.97 | 1.3 | 1.4 | 1.47 | 2.66 | 1.07 | 0.517 | 1.77 | –
